mHTT CaM bind: mutant huntingtin-calmodulin interaction inhibitors – biochemical, AlphaScreen, primary screen; 190,000 tested, 3.6% active; P42858; inhibition, % at 15 µM; AlphaScreen His-mHTT/GST-CaM binding, luminescence;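 further: 0% = both proteins with DMSO and 100% = one protein alone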
Pf apPOL block: Pf-apPOL inhibitors, biochemical, fluorescence; Plasmodium falciparum apicoplast DNA polymerase (apPOL); Recombinant Pf-apPOL, molecular beacon fluorescence, 1.5 h; inhibition, % at 10 µM; 210,000 tested, 0.25% active
* = called active by the depositor; · = not tested or not shown; ! = not confirmed by another sample. This is a sample that favours compounds with a hit; in the whole collection about 3.6% have one here. No stated cut-off is given here; in the data, active means inhibition above about 50%; inactive means the rest.

SMILES | mHTT CaM bind | Pf apPOL block
Oc1ccc(C2Oc3ccccc3C3CC(c4cccs4)=NN32)cc1O (centres undefined) | 29 | -1
Cc1ccc2c(CN3CCC(C)CC3)cc(=O)oc2c1 | -17 | -8
CCOC(=O)c1cc(C)nn1C1CCN(C(=O)c2ccc(F)cc2F)CC1 | -4 | -3
O=c1[nH]c2c(s1)C(c1cccnc1)C1C3CCC(C3)C1S2 (centres undefined) | -2 | -4
COc1ccc(CC(=O)N2CCCC2c2c(C)noc2C)cc1 (centres undefined) | 0 | 1
O=C(CC1(O)C(=O)N(Cc2ccc(Cl)cc2)c2ccccc21)c1ccc([N+](=O)[O-])cc1 (centres undefined) | 86* | -9
CS(=O)(=O)Nc1ccc(Cl)c2cccnc12 | 86* | -3
CCN1C=C(Cc2ccc(F)cc2)C2=C(C1)C(c1ccc(F)cc1)C(C#N)=C(N)O2 (centres undefined) | 85* | -14
OC(CN1CCNCC1)Cn1c2ccccc2c2cc(Br)ccc21 (centres undefined) | 51* | -2
COc1ccccc1C(=O)N1CCN(c2ccc(Cl)cc2)C(=O)C1C (centres undefined) | -3 | -4
COCC(C)NC(=O)C(c1ccccc1)c1ccccc1 (centres undefined) | -9 | -9
COc1cc(C2CC(=O)Oc3ccc(C(C)(C)C)cc32)cc(OC)c1OC (centres undefined) | 30 | -1
CSC1=NC(=Cc2ccc(Cl)cc2)C(=O)N1CCc1c[nH]c2ccccc12 | · | -10
Cc1ccc(C(=O)N2CCC(CC(=O)NCCc3c[nH]c4ccc(Cl)cc34)CC2)cc1 | 10 | -7
COc1ccc(/C=C(\C#N)c2nc3ccc(C)cc3[nH]2)cc1 | 4 | -14
COc1cccc(C(=O)NC(c2ccco2)c2cc(Cl)c3cccnc3c2O)c1 (centres undefined) | 80* | 1
O=C(c1cc2c(s1)CCC(C(=O)N1CCCCC1)C2)N1CCCCCC1 (centres undefined) | 1 | -1
CCNC(=O)C1CCC(c2cccc(C)c2)N(C(=O)C2CC2)C1 (centres undefined) | 3 | 0
CC(C)=CCCC1(C)OC(=O)N(CC(=O)O)C1(C)O (centres undefined) | -1 | ·
C(=C\c1ccccc1)/CN1CCN(C2CCc3ccccc3C2)CC1 (centres undefined) | 31 | 14
CC1(C(=O)NCc2cccc(F)c2)CCCN(C(=O)c2ccccc2)C1 (centres undefined) | -6 | -3
COC(=O)C(NC(=O)NC1CCN(c2nc3ccccc3n(C)c2=O)CC1)C(C)C (centres undefined) | 3 | -4
COc1ccc(NC(=O)c2c(C)c(C)c(C)n2Cc2cccc(F)c2)cc1 | -1 | -1
CCCn1cc2c3c(cccc31)CN(C(=O)Nc1cc(OC)ccc1OC)CC2 | 73* | -1
COc1ccc(C(C#N)C(C)C)cc1OC (centres undefined) | · | -1
SMILES | mHTT CaM bind | Pf apPOL block
O=c1c2ccccc2nc2c3ccccc3c(NCc3cccnc3)nn12 | 80* | -11
COc1ccc(CNC(=O)c2cnn3c2NC(c2ccc(OC)cc2)CC3C(F)(F)F)cc1 (centres undefined) | 19 | -1
O=[N+]([O-])c1cn[nH]c1-c1cnn(-c2ccccc2)c1 | 33 | 10
COc1ccc(NC(=O)Cn2nc3c(cc2=O)CCCC3)c(OC)c1 | 8 | 1
COCOCCn1cc(CN2CCS(=O)(=O)N(Cc3ccc(-c4ccc(Cl)c(Cl)c4)cc3)C(C(C)C)C2=O)nn1 (centres undefined) | 100* | -11
O=C(Nc1cc(F)ccc1F)N1CCC2(CC1)Nc1cc(F)ccc1-n1cccc12 | 59* | -12
CCOC(=O)c1csc(C)c1C | -4 | ·
CCCN1C/C(=C\c2ccc3c(c2)OCO3)C(=O)/C(=C/c2ccc3c(c2)OCO3)C1 | 63* | 1
Cc1ccc2[nH]c3c(cc(NCCCO)c4c(=O)c5ccccc5c(=O)c43)oc2c1 | 60* | -6
COc1ccc(C(C[N+](=O)[O-])Sc2cccc3cccnc23)cc1 (centres undefined) | 100* | -4
Cc1ccc(S(=O)(=O)N=C(c2ccc(Cl)cc2)N(C)C)cc1 | -1 | 5
Nc1c(C(=O)c2ccc(Cl)cc2)sc2[nH]c(=O)c(C(=O)O)cc12 | 59* | -1
N#Cc1cccc(CN2CCCC(c3nc(-c4ccncc4)n[nH]3)C2)c1 (centres undefined) | 18 | -7
CC1C(=O)NCCN1C(=O)c1ccc(Oc2ccccc2)cc1 (centres undefined) | -12 | -11
CC(=O)N1CCc2[nH]c3ccc(C(=O)N4CCCC4)cc3c2C1 | 61* | 0
COc1ccc(/C=C2/N=C(c3cccc(Cl)c3)OC2=O)c(OC)c1 | 3 | 3
NC(=O)c1ccc(N=c2oc3c(Cl)cc(Cl)cc3cc2C(N)=O)cc1 | 1 | -6
COc1cc(/C=C2/C(=O)ON=C2C)ccc1OCc1ccc(C)cc1 | 70* | -9
CCC(=O)N1N=C(c2ccc(C)cc2)CC1c1cc2cc(OC)ccc2nc1Cl (centres undefined) | -1 | 6
COc1ccc(OC)c(-c2nc3nnc(C)n3[nH]2)c1 | -2 | 1
CCOc1ccc(C(=O)Nc2ccc(C)cc2Br)cc1 | -9 | -4
O=C(CN1C(=O)/C(=C/c2ccccc2)Sc2ccccc21)NCc1cccnc1 | 45 | -21
CCc1noc(-c2cccnc2N2CCCN(C(=O)c3ccc(F)cc3)CC2)n1 | -7 | -11
CC(C)NC(=O)N1CCCC(c2cccc(C(=O)NCc3ccc(N(C)C)cc3)c2)C1 (centres undefined) | 17 | -8
Cc1ccc(-c2nc3cc(N)ccc3o2)cc1C | 24 | -17
SMILES | mHTT CaM bind | Pf apPOL block
NNc1nc(Nc2ccccc2)nc(N2CCOCC2)n1 | 98* | -1
O=C(C(Cc1ccccc1)N1C(=O)c2ccccc2C1=O)N1CCN(CCO)CC1 (centres undefined) | 5 | -7
O=C(Nc1ccc(S(=O)(=O)Nc2ncccn2)cc1)c1ccc([N+](=O)[O-])cc1 | 0 | -162
O=C(CCN1CCN(C2c3ccccc3-c3ccccc32)CC1)Nc1ccccc1F | 15 | -2
Cc1ccc(N=Cc2nc(-c3ccc([N+](=O)[O-])cc3)oc2O)c(C)c1 | 3 | -2
CC1=CC(C)C(CNCCN2CCNCC2)C(C)C1 (centres undefined) | 2 | 0
Cc1ccnc(Nc2nc(-c3cccnc3)cs2)c1 | 7 | 72*!
COc1ccc(-c2nc3ccc(C)cn3c2NC(=O)C2CCCC2)cc1OC | 16 | 0
CC(=O)NC(c1ccc(C(C)C)cc1)c1cc(Cl)c2cccnc2c1O (centres undefined) | 100* | 12
COc1ccc(C2Oc3ccc(Cl)cc3C3CC(c4ccco4)=NN32)cc1 (centres undefined) | 37 | -16
CC(=O)Nc1cc(C(=O)NC(C)C)c2ccc(C)nc2c1 | -6 | 32
Cc1ccc(S(=O)(=O)N=C2C=C(N3CCOCC3)C(=O)c3ccccc32)cc1 | 84* | 1
Nc1nc(C(F)(F)F)nn1C(=O)CCCCCN1C(=O)c2ccccc2C1=O | 2 | -3
O=C(CN(c1ccccc1)S(=O)(=O)c1ccccc1[N+](=O)[O-])NCc1ccco1 | 9 | 2
CC1=C(C(N)=O)C(c2ccc(Cl)cc2)n2nc(SCc3ccccc3)nc2N1 (centres undefined) | 4 | -7
O=C(CN(C1CCCCC1)S(=O)(=O)c1ccccc1)N1CCN(c2ccc(F)cc2)CC1 | 60* | -5
Cc1ccc(Cl)cc1N1CCN(C(=O)c2noc3c2CCCC3)CC1 | 96* | -3
O=C(c1ccccc1)N1CCC(n2c(-c3ccoc3)nc3cccnc32)C1 (centres undefined) | 19 | -2
Cc1c(Cl)c(C(F)(F)F)nn1CC(=O)NC(C)(C)C | -9 | -3

High-throughput results deposited in PubChem by University of Kansas High Throughput Screening Laboratory.
